# According to PubChem BioAssay AID651658 (Broad Institute, 2012):
# Among all 340,000 compounds or so, about 5,100 (1.5%) were called active. This is one part of a sample in which actives are shown more often than they occur.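 How the source made its calls: active means mean Tm shift, scaled 0 neutral to 100 positive control, at about 1.3% or above, every replicate too (limit read from the data); inconclusive means no clear call, values can overlap the other calls; inactive means the rest.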
# Target: Fibroblast growth factor 22 (Homo sapiens) (UniProt Q9HCT0)
# Test: FGF22 ligand-induced thermal stabilization – biophysical, thermal shift, single point, FGF22 synaptogenesis inhibitor project, primary screen (AID 651658)
# Conditions: recombinant FGF22 thermal shift, SYPRO orange fluorescence; at 9.99 µM; stronger effect = higher value; percent of sucrose octasulfate shift, DMSO zero
# Sequence of Fibroblast growth factor 22 (Homo sapiens) (Q9HCT0 whole entry, looked up): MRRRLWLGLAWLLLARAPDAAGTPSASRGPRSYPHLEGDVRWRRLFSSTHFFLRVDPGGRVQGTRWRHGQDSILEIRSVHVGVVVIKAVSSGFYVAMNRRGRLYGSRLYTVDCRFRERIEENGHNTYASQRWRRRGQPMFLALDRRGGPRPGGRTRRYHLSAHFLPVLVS
row,Structure (SMILES),"activity (Tm shift, normalised)"
1,O=C(CCl)N(Cc1cccc([N+](=O)[O-])c1)c1cccc(Cl)c1,43.2% (active)
2,COC(=O)[C@@H]1[C@@H](CO)[C@@H]2Cn3c(ccc(-c4ccccc4)c3=O)[C@@H]2N1C(=O)C1CC1,-0.013% (inactive)
3,COc1cc(CN(C)Cc2nc3cc(C(F)(F)F)ccc3c(=O)[nH]2)ccc1OC(F)F,-0.382% (inactive)
4,CC1CN(C(=O)COC(=O)c2cccc(NS(=O)(=O)c3ccccc3)c2)CC(C)O1 (stereo unspecified),43% (active)
5,CO[C@H]1CN(C)C(=O)c2cc(NC(=O)c3nc4ccccc4s3)ccc2OC[C@H](C)N(Cc2cccnc2)C[C@@H]1C,-0.365% (inactive)
6,OC[C@@H]1[C@H](c2ccc(Br)cc2)[C@@H]2CN(Cc3ccccn3)CCCCN12,0.488% (inactive)
7,CO[C@H]1CN(C)C(=O)c2ccc(NC(=O)c3ccno3)cc2OC[C@@H](C)N(S(C)(=O)=O)C[C@H]1C,0.142% (inactive)
8,CN(C)CC(=O)N[C@H]1CC[C@@H](CCNC(=O)C2CCCC2)O[C@@H]1CO,0.021% (inactive)
9,O=C(N[C@H]1C=C[C@@H](CC(=O)N2CCCCC2)O[C@@H]1CO)c1ccc2c(c1)OCO2,-0.043% (inactive)
10,Cc1cccc(-n2cnc(C(=O)NNC(=S)Nc3ccccc3)c2)n1,0.832% (inactive)
11,Cc1c(CCO)sc[n+]1CC(=O)OC12CC3CC(CC(C3)C1)C2,1.45% (active)
12,COC(=O)C1=C(C(=O)OC)C(c2cc([N+](=O)[O-])ccc2O)c2sc(=O)[nH]c2S1 (stereo unspecified),43.5% (active)
13,Cc1ccc(S(=O)(=O)N2CCCCC2)cc1C(=O)N(C)CC(=O)Nc1cccc(F)c1,-0.088% (inactive)
14,O=C(C[C@@H]1CC[C@@H](NC(=O)Nc2ccc(F)cc2)[C@@H](CO)O1)NCCN1CCCC1,-0.38% (inactive)
15,C[C@H](CO)N1C[C@H](C)[C@H](CN(C)C(=O)Nc2ccc(F)cc2)Oc2ncc(-c3cc4ccccc4o3)cc2C1=O,-0.101% (inactive)
16,CN(C)C(=O)c1ccc(NC(=O)COC(=O)c2cc3c(s2)CCCCC3)cc1,0.188% (inactive)
17,Cc1cc(NC(=O)CCC(=O)N(CC(=O)NCC2CCCO2)c2ccccc2)no1 (stereo unspecified),0.811% (inactive)
18,CCOc1ccc(NC(=O)CSc2nc3c(c(=O)n2-c2ccccc2OC)SCC3)cc1,-0.136% (inactive)
19,COc1cc(/C=C(\C#N)c2nc3ccccc3[nH]2)ccc1O,2.24% (active)
20,C[C@H]1CN([C@@H](C)CO)C(=O)Cc2cc(NC(=O)Cc3cn(C)c4ccccc34)ccc2O[C@@H]1CN(C)Cc1ccccc1,1.38% (active)
21,C[C@@H]1CCCCO[C@@H](CN(C)Cc2ccc(C(=O)O)cc2)[C@H](C)CN([C@@H](C)CO)C(=O)c2cc(NC(=O)Nc3ccc(C(F)(F)F)cc3)ccc2O1,-0.357% (inactive)
22,C[C@H]1CCCCO[C@H](CN(C)CC2CC2)[C@@H](C)CN([C@@H](C)CO)C(=O)c2cc(NC(=O)CCC(F)(F)F)ccc2O1,0.058% (inactive)
23,COc1ccc(-c2ccc([C@H]3[C@H]4CN(C(=O)c5ccc6c(c5)OCO6)CCCCN4[C@H]3CO)cc2)cc1,1.83% (active)
24,COc1ccc(C(C(=O)NC(C)(C)C)N(Cc2ccc(F)cc2)C(=O)CCC(=O)Nc2cc(C)on2)cc1 (stereo unspecified),-0.347% (inactive)

row,Structure (SMILES),"activity (Tm shift, normalised)"
1,Cc1cc(C)n(-c2ccc3nncn3n2)n1,43.4% (active)
2,N#Cc1cc([N+](=O)[O-])ccc1NC(=O)COC(=O)c1cnccn1,-0.067% (inactive)
3,COc1ccc(OCCCn2cccc2/C=C2/C(=N)N3OC(C)=CC3=NC2=O)cc1,43.6% (active)
4,CC(C)NC(=O)N(C)C[C@H]1OCCCC[C@@H](C)Oc2ccc(NC(=O)C3CCCCC3)cc2C(=O)N([C@H](C)CO)C[C@H]1C,-0.185% (inactive)
5,O=C(Nc1ccccc1)Nc1nnc(COc2ccccc2F)s1,0.184% (inactive)
6,CCC(C)(C)NC(=O)C(c1cccc(OC)c1OC)N(CC(C)C)C(=O)CCC(=O)Nc1cc(C)on1 (stereo unspecified),43% (active)
7,C[C@@H]1CCCCO[C@@H](CN(C)S(=O)(=O)c2ccccc2)[C@H](C)CN([C@H](C)CO)C(=O)c2cc(NC(=O)Nc3ccc4c(c3)OCO4)ccc2O1,-0.98% (inactive)
8,C[C@H](CO)N1C[C@H](C)[C@H](CN(C)C(=O)NC2CCCCC2)Oc2c(NC(=O)C3CC3)cccc2C1=O,-0.273% (inactive)
9,COc1ccc(S(=O)(=O)N(CC(=O)N/N=C/c2ccc(C(=O)O)cc2)Cc2ccccc2)cc1OC,-0.204% (inactive)
10,O=C(Nc1ccccc1)c1ccccc1Br,-0.119% (inactive)
11,O=S(=O)(Nc1ccc2nc(N3CCOCC3)sc2c1)c1ccccc1,-0.216% (inactive)
12,S=c1[nH]nc(COc2ccccc2)n1-c1ccccc1,43.8% (active)
13,CC(=NNC(=O)c1ccc2nc[nH]c2c1)c1ccc(Br)cc1,0.573% (inactive)
14,CC1(Cc2cccc(C#N)c2)C(=O)Nc2ccc(-c3cccc(C(F)(F)F)c3)cc21 (stereo unspecified),0.505% (inactive)
15,Cc1cc(C)cc(N(CC(=O)NC2CCCC2)C(=O)CCC(=O)Nc2cc(C)on2)c1,-0.343% (inactive)
16,Cc1cc2ccccn2c1C(=O)c1cccc(F)c1,-0.141% (inactive)
17,Cc1cc(=O)[nH]c(SCC(=O)Nc2ccc(Br)cc2)n1,-0.265% (inactive)
18,COc1cc(C(=O)N2CCN(C/C=C/c3ccccc3)CC2)cc(OC)c1C,0.444% (inactive)
19,CC(=O)Nc1ccc(/C=N/Nc2ccc(C(=O)c3c(C)cc4ccccn34)cc2[N+](=O)[O-])cc1,-0.063% (inactive)
20,CO[C@H]1CN(C)C(=O)c2cc(NC(=O)C3CCC3)ccc2OC[C@H](C)N(CC2CCCCC2)C[C@@H]1C,0.141% (inactive)
21,CCc1nnc(NS(=O)(=O)c2ccc(NC(=S)NC(=O)c3cccs3)cc2)s1,0.364% (inactive)
22,C[C@@H]1CN([C@H](C)CO)C(=O)c2cc(NC(=O)Nc3cccc4ccccc34)ccc2O[C@H]1CN(C)C(=O)Nc1ccccc1,-0.15% (inactive)
23,O=C(O)c1cccc(S(=O)(=O)Nc2ccc(O)cc2Sc2nc3ccccc3s2)c1,15.9% (active)
24,Cc1cccc(-c2ccc([C@@H]3[C@@H](CO)N4CCCCN(S(=O)(=O)c5cccs5)C[C@H]34)cc2)c1,-0.206% (inactive)

row,Structure (SMILES),"activity (Tm shift, normalised)"
1,COc1ccc(S(=O)(=O)Nc2ccc3c(c2)C(=O)N([C@H](C)CO)C[C@H](C)[C@@H](CN(C)Cc2ccccc2)OCCCC[C@@H](C)O3)cc1,-0.202% (inactive)
2,CN(C)c1ccc(/C=N/Nc2cc(N3CCOCC3)nc(N3CCOCC3)n2)cc1,43.5% (active)
3,CN1CCN(/N=C/c2ccc(C#N)cc2)CC1,0.346% (inactive)
4,COCc1[nH]nc2c1C(c1ccccc1)N(c1ccccc1)C2=O (stereo unspecified),-0.061% (inactive)
5,Cc1ccccc1NC(=S)NNC(=O)c1cccc(Br)c1,43.6% (active)
6,CC(C)CC#Cc1cnc2c(c1)C(=O)N([C@@H](C)CO)C[C@H](C)[C@@H](CN(C)C(=O)c1cccc(F)c1)O2,-0.381% (inactive)
7,COc1ccccc1-c1cnc2c(c1)C(=O)N([C@@H](C)CO)C[C@@H](C)[C@@H](CN(C)C(=O)c1cccnc1)O2,-0.285% (inactive)
8,CCC(=O)Nc1ccc2c(c1)C(=O)N(C)C[C@H](OC)[C@H](C)CN(C(=O)c1ccccc1F)[C@@H](C)CO2,0.053% (inactive)
9,O=C(C[C@H]1C[C@@H]2c3cc(NC(=O)c4cccnc4)ccc3O[C@@H]2[C@H](CO)O1)NCc1ccccn1,-0.175% (inactive)
10,O=C(O)CCCCCCC(=O)NOCc1ccccc1,-0.15% (inactive)
11,Cn1cc(Cl)c(C(=O)NNC(=S)Nc2cccc(Cl)c2)n1,44.2% (active)
12,Cc1ccc(-c2c[n+](CC(=O)Nc3ccccc3)c3n2CCC3)cc1,-0.075% (inactive)
13,COc1cccc(CN2CC3(CN(Cc4ccccn4)C3)c3c([nH]c4cc(OC)ccc34)[C@@H]2CO)c1,0.052% (inactive)
14,CN1[C@H](C(=O)N2CCc3ccccc3C2)[C@@H](CO)[C@@H]2Cn3c(ccc(-c4cncnc4)c3=O)[C@@H]21,0.086% (inactive)
15,N#C[C@@H]1[C@@H](c2ccccc2)[C@H](CO)N1C(=O)c1cc(Cl)cc(Cl)c1,-0.051% (inactive)
16,COCc1cn(CC[C@H]2CC[C@H](NC(=O)Nc3ccc4c(c3)OCO4)[C@@H](CO)O2)nn1,-0.239% (inactive)
17,O=C(C[C@H]1C[C@H]2c3cc(NC(=O)CC4CC4)ccc3O[C@H]2[C@H](CO)O1)NCc1ccccc1,0.206% (inactive)
18,COc1ccc(NC(=O)N[C@H]2C=C[C@H](CC(=O)NCc3ccccn3)O[C@H]2CO)cc1,0.256% (inactive)
19,COc1ccc(NC(=O)N[C@@H]2CC[C@H](CC(=O)NC3CCC3)O[C@H]2CO)cc1,-0.109% (inactive)
20,O=C(Nc1ccccc1)N1C[C@@H]2[C@H](c3ccccc31)[C@H](CO)N2C(=O)c1ccccn1,-1.73% (inactive)
21,Cc1ccc2[nH]cc(CCNC(=O)C3CCCCC3)c2c1,-0.161% (inactive)
22,C[C@H](CO)N1C[C@H](C)[C@H](CN(C)C(=O)C2CC2)OCc2ccccc2-c2ccccc2C1=O,0.103% (inactive)
23,COc1ccc(CN2CCN(C(=O)c3cc(C4CC4)nn3-c3ccccc3)CC2)cc1F,-0.038% (inactive)
